Among the test systems are NCI-H23 lung; NCI-H226 lung; NCI-H322M lung; HOP-62 NSCLC; NCI-H460 lung; HOP-92 NSCLC; NCI-H522 lung; A549/ATCC NSCLC; 786-0 renal; COLO 205 colon; DU-145 prostate; K-562 leukemia; MALME-3M melanoma; MDA-MB-231 breast; RXF 393 renal; SF-268 CNS; SF-295 CNS; SF-539 CNS; UACC-257 melanoma; M14 melanoma.
Common to all, as to assay: NCI-60 one-dose screen, 48 h (100 = growth as untreated, 0 = no growth, -100 = all killed)
What all share (conditions): 10 µM unless noted

This is part of a sample that, as a whole, favours compounds with a hit. Of some 83,000 tested, about 20% had one in any assay.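 Cells were grown in 96-well plates and exposed to the test compound at a single concentration for 48 hours; results are reported as percent growth, with values below 10 considered active.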 Values without a mark were called inactive. Active and inactive are the calls of the source.

As for `N#Cc1c(-c2ccc(O)cc2)c2c(N)nn(-c3ccccc3)c2[nH]c1=O`, the growth in the test on NCI-H23 lung was 98.9%; with NCI-H226 lung, 94.5%; in the test on NCI-H322M lung, 103%; with HOP-62 NSCLC, 100%; in the test with NCI-H460 lung, 110%; in the test with HOP-92 NSCLC, 96.6%. The growth in the test with NCI-H522 lung is 91.3%; in the test on A549/ATCC NSCLC, 117%; with 786-0 renal, 107%; in the test with COLO 205 colon, 122%; with DU-145 prostate it was 109%; with K-562 leukemia it was 107%. Also, the growth was 105% in the test with MALME-3M melanoma; 97.8% with MDA-MB-231 breast; 113% in the test on RXF 393 renal; 100% with SF-268 CNS; 110% with SF-295 CNS; 95.7% in the test with SF-539 CNS. Besides, the figures for the growth in the test with UACC-257 melanoma and with M14 melanoma were 109% and 99.4%, respectively.

As to `CCCCCCCN(CCCCCCC)C(=N)c1ccnc2ccccc12`, the growth with NCI-H23 lung was 0.856% (active); in the test with NCI-H226 lung it was 39.3%; in the test on NCI-H322M lung it was -2.85% (active); in the test with HOP-62 NSCLC, -57.2% (active); with NCI-H460 lung, -83.9% (active); in the test with HOP-92 NSCLC, -4.56% (active). Besides, the growth in the test with NCI-H522 lung was -46.7% (active); in the test with A549/ATCC NSCLC, -57.4% (active); in the test with 786-0 renal, -93.6% (active); with COLO 205 colon, -72.9% (active); in the test with DU-145 prostate it was 1.08% (active); in the test on K-562 leukemia it was -14.9% (active). For the same molecule, the growth in the test with MALME-3M melanoma was -76.2% (active); in the test with MDA-MB-231 breast, -71.3% (active); in the test with RXF 393 renal, -76% (active); in the test on SF-268 CNS it was 33%; with SF-295 CNS it was -78.3% (active); in the test on SF-539 CNS, -82% (active). Moreover, the growth with UACC-257 melanoma was -69.4% (active); in the test with M14 melanoma it was -64% (active).

`COc1ccc2c(c1)c(-c1nc(-c3cn(C)c4ncccc34)cs1)cn2CCN`: the growth was 81.2% with NCI-H23 lung; 84.2% in the test on NCI-H226 lung; 77.2% in the test with NCI-H322M lung; 77.1% with HOP-62 NSCLC; 31.7% in the test with NCI-H460 lung; 57.8% in the test on HOP-92 NSCLC. In addition, the growth with NCI-H522 lung was 93%; in the test on A549/ATCC NSCLC, 45.7%; with 786-0 renal, 94.4%; with COLO 205 colon, 77%; in the test on DU-145 prostate, 69.6%; in the test on K-562 leukemia it was 68.6%. Also, the growth is 105% in the test with MALME-3M melanoma; 63.3% in the test on MDA-MB-231 breast; 96.1% in the test with RXF 393 renal; 95.8% in the test on SF-268 CNS; 99.1% in the test with SF-295 CNS; 89.1% in the test with SF-539 CNS. Further, the growth was 98.3% in the test with UACC-257 melanoma and 97.3% with M14 melanoma.

Regarding `COc1ccc(OC)c(-c2c(C#N)c(-c3ccco3)nc3c2c(-c2ccccc2)nn3-c2ccccc2)c1`, the growth in the test on NCI-H23 lung was 96.7%; in the test with NCI-H226 lung, 90.1%; with NCI-H322M lung, 103%; in the test on HOP-62 NSCLC it was 106%; with NCI-H460 lung, 101%; with HOP-92 NSCLC, 78.5%. The growth was 81.9% in the test on NCI-H522 lung; 94.9% with A549/ATCC NSCLC; 100% in the test with 786-0 renal; 119% in the test with COLO 205 colon; 102% with DU-145 prostate; 105% in the test on K-562 leukemia. The growth in the test on MALME-3M melanoma was 112%; in the test with MDA-MB-231 breast, 90%; with RXF 393 renal, 99.8%; with SF-268 CNS, 96.2%; in the test on SF-295 CNS, 98.9%; with SF-539 CNS, 92.6%. The growth was 99.7% with UACC-257 melanoma and 108% in the test with M14 melanoma.

Consider `COc1cc(NC(C)CN(CC(C)C)C(C)C)c2ncccc2c1` (stereo not given), for which the growth in the test with NCI-H23 lung was 83.7%; with NCI-H226 lung it was 89.7%; with NCI-H322M lung it was 100%; in the test on HOP-62 NSCLC, 109%; with NCI-H460 lung, 106%; in the test with HOP-92 NSCLC, 74.4%. Further, the growth in the test on NCI-H522 lung is 101%; in the test on A549/ATCC NSCLC it was 105%; in the test on 786-0 renal, 111%; in the test on COLO 205 colon it was 96.9%; with DU-145 prostate, 106%; in the test on K-562 leukemia, 98.1%. The growth was 104% with MALME-3M melanoma; 81.1% with MDA-MB-231 breast; 113% in the test on RXF 393 renal; 94.7% in the test on SF-268 CNS; 110% with SF-295 CNS; 103% in the test with SF-539 CNS. For the same molecule, the growth in the test on UACC-257 melanoma is 99.5%; in the test on M14 melanoma it was 102%.

For the molecule `Clc1cc(Cl)cc(Nc2ccc3c(OCCCN4CCOCC4)cccc3n2)c1`, the growth in the test on NCI-H23 lung is 77%; with NCI-H226 lung, 26.6%; in the test with NCI-H322M lung, 45.1%; with HOP-62 NSCLC, 57.4%; with NCI-H460 lung, 13.1%; in the test on HOP-92 NSCLC it was 37.3%. Besides, the growth in the test on NCI-H522 lung is 5.16% (active); in the test on A549/ATCC NSCLC, 25.6%; in the test with 786-0 renal, 54%; in the test on COLO 205 colon, -53.4% (active); in the test on DU-145 prostate, 41.9%; in the test on K-562 leukemia it was -33.9% (active). The growth was 71% in the test on MALME-3M melanoma; -24.6% (active) in the test on MDA-MB-231 breast; 53.5% in the test on RXF 393 renal; 48.4% in the test on SF-268 CNS; 30.6% with SF-295 CNS; 48.1% in the test on SF-539 CNS. The growth in the test with UACC-257 melanoma was 73.2%; in the test on M14 melanoma, 0.379% (active).

`CC1(C)c2ccccc2C(=O)C1(Br)Cc1ccccc1` (stereo not given): the growth with NCI-H23 lung was 74.1%; with NCI-H226 lung, 94.1%; with NCI-H322M lung, 95.5%; with HOP-62 NSCLC, 95%; in the test on NCI-H460 lung it was 96.8%; in the test with HOP-92 NSCLC, 83%. In addition, the growth with NCI-H522 lung is 83.1%; in the test with A549/ATCC NSCLC, 94.6%; with 786-0 renal, 81.7%; in the test with COLO 205 colon, 97.9%; in the test on DU-145 prostate, 92.5%; in the test on K-562 leukemia, 42.7%. Further, the growth in the test on MALME-3M melanoma is 121%; with MDA-MB-231 breast it was 105%; in the test with RXF 393 renal it was 83.5%; with SF-268 CNS, 89.6%; with SF-295 CNS, 85.7%; in the test with SF-539 CNS it was 89.9%. Moreover, the growth in the test with UACC-257 melanoma is 99.4%; in the test on M14 melanoma, 89.1%.

Turning to `COc1ccc2c(c1)C(Br)=C(CCO)C2c1ccccc1` (stereo not given), the growth in the test on NCI-H23 lung was 95%; in the test with NCI-H226 lung it was 100%; in the test with NCI-H322M lung, 15.8%; in the test on HOP-62 NSCLC it was 22.1%; in the test with NCI-H460 lung, 9.69% (active); with HOP-92 NSCLC, 35.5%. Besides, the growth with NCI-H522 lung is 96.8%; with A549/ATCC NSCLC it was 25.1%; in the test on 786-0 renal it was 85.4%; with COLO 205 colon, 48.2%; with DU-145 prostate it was -10.3% (active); with K-562 leukemia it was 122%. Further, the growth in the test on MALME-3M melanoma is 90.6%; with MDA-MB-231 breast, 56.3%; in the test on RXF 393 renal, 20%; in the test on SF-268 CNS, 84.3%; in the test with SF-295 CNS, 1.56% (active); in the test with SF-539 CNS, 63.7%. Also, the figures for the growth in the test on UACC-257 melanoma and with M14 melanoma were 77.6% and 89%, respectively.
